Assay results from the supplement of paper PMC10849652.
About 8,800 targets were measured; listed, in parts, are those with a hit and a random draw of the rest. About 0.5% of all pairs of compound and target were hits.

Assays:
Experiment in all cases: log2 fold change, soluble protein after heating vs DMSO (PISA); higher = thermal stabilisation; K562 lysate, 10 uM; active = over 0.2 and 3.5 SD of the protein, either way, in both replicates (recomputed)
[1] = compound: Cc1cn(-c2cc(NC(=O)c3ccc(C)c(Nc4nccc(-c5cccnc5)n4)c3)cc(C(F)(F)F)c2)cn1 [nilotinib]
How it was run: (§1)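 Quantification was by TMTpro 16plex LC-MS/MS with equalised channel sums, applied to the supernatant after 21,000xg for 90 min. Samples were crude K562 extract at 1 mg/mL protein in PBS pH 7.4 with 1 mM MgCl2, treated with 10 μM compound for 30 min, heated for 3 min across 48°C-58°C, pooled and brought to 0.5% NP-40 at 4°C. Values are log-two fold changes in thermal stability relative to solvent controls, from duplicates.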

[2] = compound: Cc1nc(Nc2n[nH]c3c2CN(C(=O)N[C@H](CN(C)C)c2ccccc2)C3(C)C)c2sccc2n1
How it was run: as §1

[3] = compound: Cc1nc(Nc2ncc(C(=O)Nc3c(C)cccc3Cl)s2)cc(N2CCN(CCO)CC2)n1 [dasatinib]
How it was run: as §1

[4] = compound: Cc1ncc(-c2ccnc(Nc3ccc(S(C)(=O)=O)cc3)n2)n1C(C)C
How it was run: as §1

[5] = compound: Cn1cc(-c2ccc3c(c2)CCN3C(=O)Cc2cccc(C(F)(F)F)c2)c2c(N)ncnc21
How it was run: as §1

[6] = compound: Cn1cc(CNCC2CCN(c3ncc(C(=O)NO)cn3)CC2)c2ccccc21 [quisinostat]
How it was run: as §1

[7] = compound: Cn1cncc1[C@@](N)(c1ccc(Cl)cc1)c1ccc2c(c1)c(-c1cccc(Cl)c1)cc(=O)n2C [tipifarnib]
How it was run: as §1

[8] = compound: NC(=O)Nc1cc(-c2cccc(F)c2)sc1C(=O)N[C@H]1CCCNC1
How it was run: as §1

[9] = compound: NC(=O)c1cnc(N[C@@H]2CCCC[C@@H]2N)nc1Nc1cccc(-n2nccn2)c1
How it was run: as §1

[10] = compound: NC1(c2ccc(-c3nc4ccn5c(=O)[nH]nc5c4cc3-c3ccccc3)cc2)CCC1
How it was run: as §1

Measured: log2 fold change

EHD2 (UniProt Q9NZN4)
Sequence of UniProt Q9NZN4 (Q9NZN4 whole entry, looked up): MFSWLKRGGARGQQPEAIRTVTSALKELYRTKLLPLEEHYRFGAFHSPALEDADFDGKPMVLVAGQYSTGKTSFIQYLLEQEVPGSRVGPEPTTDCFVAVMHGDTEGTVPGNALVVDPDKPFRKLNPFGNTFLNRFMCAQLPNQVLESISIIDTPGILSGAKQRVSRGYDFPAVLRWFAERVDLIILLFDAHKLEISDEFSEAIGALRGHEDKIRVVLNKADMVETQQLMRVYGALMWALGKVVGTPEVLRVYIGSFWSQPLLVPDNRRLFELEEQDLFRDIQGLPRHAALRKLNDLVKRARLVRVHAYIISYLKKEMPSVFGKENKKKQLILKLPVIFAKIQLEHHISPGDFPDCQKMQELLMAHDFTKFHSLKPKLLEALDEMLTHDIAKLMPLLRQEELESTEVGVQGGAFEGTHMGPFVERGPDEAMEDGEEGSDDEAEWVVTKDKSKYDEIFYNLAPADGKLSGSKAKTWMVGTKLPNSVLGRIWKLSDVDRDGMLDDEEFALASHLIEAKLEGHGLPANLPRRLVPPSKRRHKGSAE
inactive: [1] 0.007 | [2] -0.02 | [3] -0.018 | [4] 0.019 | [5] -0.084 | [6] -0.074 | [7] -0.047 | [8] 0.09 | [9] 0.029 | [10] -0.042

FTSJ3 (UniProt Q8IY81)
Sequence of UniProt Q8IY81 (Q8IY81 whole entry, looked up): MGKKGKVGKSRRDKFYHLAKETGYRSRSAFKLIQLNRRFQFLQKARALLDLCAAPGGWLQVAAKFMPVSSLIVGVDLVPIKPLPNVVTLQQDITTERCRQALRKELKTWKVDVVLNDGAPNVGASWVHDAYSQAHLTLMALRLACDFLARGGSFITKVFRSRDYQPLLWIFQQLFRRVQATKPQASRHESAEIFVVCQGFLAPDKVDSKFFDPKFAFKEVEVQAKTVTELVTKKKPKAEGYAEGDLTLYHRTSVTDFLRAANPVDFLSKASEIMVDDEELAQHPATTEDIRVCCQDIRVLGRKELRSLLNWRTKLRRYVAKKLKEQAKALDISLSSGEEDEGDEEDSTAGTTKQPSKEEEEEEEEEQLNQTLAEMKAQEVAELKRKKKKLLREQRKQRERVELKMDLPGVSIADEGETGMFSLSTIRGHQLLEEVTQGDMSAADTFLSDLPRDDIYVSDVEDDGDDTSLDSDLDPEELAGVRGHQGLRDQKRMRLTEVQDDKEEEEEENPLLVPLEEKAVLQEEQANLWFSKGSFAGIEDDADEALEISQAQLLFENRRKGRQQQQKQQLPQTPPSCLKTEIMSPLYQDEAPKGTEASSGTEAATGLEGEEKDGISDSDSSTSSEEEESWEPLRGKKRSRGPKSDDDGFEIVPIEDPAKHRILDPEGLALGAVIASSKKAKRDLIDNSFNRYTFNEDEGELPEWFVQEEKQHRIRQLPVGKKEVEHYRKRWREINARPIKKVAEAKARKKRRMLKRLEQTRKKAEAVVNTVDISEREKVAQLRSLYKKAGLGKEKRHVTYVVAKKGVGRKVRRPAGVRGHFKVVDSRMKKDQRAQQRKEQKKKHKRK
inactive: [1] 0.001 | [2] -0.025 | [3] 0.021 | [4] 0.016 | [5] -0.001 | [6] 0.066 | [7] -0.046 | [8] 0.047 | [9] 0.033 | [10] -0.015

DYNC1I2 isoform 5 (UniProt Q13409)
Sequence of UniProt Q13409 (Q13409 whole entry, looked up): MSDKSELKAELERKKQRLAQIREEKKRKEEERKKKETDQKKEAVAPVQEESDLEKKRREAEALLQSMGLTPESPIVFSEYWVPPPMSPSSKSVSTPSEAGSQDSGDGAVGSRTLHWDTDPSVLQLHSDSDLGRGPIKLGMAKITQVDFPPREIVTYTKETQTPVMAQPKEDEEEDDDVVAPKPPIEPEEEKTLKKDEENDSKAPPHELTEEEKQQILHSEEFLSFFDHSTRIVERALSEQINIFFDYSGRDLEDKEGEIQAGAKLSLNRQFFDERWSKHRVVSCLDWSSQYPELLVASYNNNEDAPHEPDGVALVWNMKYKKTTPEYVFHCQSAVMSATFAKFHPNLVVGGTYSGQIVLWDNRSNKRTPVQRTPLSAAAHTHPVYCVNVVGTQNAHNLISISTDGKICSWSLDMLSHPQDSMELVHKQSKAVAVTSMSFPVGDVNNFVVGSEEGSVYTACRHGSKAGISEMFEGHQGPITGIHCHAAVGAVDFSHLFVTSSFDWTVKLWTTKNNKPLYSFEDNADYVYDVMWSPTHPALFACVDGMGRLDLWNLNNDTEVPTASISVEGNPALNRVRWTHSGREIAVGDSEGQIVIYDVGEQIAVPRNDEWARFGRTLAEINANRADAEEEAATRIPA
inactive: [1] 0.029 | [2] 0.016 | [3] 0.008 | [4] -0.003 | [5] 0.001 | [6] 0.023 | [7] -0.011 | [8] -0.014 | [9] -0.008 | [10] -0.01

DSTN (UniProt P60981)
Sequence of UniProt P60981 (P60981 whole entry, looked up): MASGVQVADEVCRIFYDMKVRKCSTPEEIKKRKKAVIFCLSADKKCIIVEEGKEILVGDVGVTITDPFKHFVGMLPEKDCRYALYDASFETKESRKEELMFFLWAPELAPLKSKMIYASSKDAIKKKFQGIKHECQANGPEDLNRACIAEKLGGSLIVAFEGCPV
inactive: [1] 0.01 | [2] 0.012 | [3] -0.013 | [4] 0.009 | [5] 0.034 | [6] 0.045 | [7] -0.005 | [8] -0.022 | [9] 0.022 | [10] -0.008

EPN2 (UniProt O95208)
Sequence of UniProt O95208 (O95208 whole entry, looked up): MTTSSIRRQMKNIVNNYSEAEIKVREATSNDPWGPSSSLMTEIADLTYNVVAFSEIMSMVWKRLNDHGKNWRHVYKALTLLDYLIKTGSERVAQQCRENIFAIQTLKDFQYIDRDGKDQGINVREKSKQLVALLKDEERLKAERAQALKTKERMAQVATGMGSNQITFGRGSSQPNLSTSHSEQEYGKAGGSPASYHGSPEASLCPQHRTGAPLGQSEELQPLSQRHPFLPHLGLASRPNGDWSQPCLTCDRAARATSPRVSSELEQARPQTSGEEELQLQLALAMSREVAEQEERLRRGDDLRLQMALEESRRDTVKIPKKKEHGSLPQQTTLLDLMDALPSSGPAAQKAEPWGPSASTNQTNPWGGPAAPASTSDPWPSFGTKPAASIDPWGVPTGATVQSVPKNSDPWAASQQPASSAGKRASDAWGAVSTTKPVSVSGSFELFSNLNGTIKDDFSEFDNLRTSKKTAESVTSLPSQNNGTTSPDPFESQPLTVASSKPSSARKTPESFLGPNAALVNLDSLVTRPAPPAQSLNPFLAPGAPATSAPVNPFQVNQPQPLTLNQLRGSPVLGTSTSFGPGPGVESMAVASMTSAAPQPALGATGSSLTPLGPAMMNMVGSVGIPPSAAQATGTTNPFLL
inactive: [1] -0.001 | [2] 0.01 | [3] -0.011 | [4] 0.017 | [5] 0.054 | [6] -0.016 | [7] -0.07 | [8] 0.021 | [9] 0.01 | [10] -0.016

FECH isoform 2 (UniProt P22830)
inactive: [1] 0.796 | [2] 0 | [3] 0.353 | [4] 0.364 | [5] 0.009 | [6] 0.333 | [7] -0.007 | [8] -0.013 | [9] 0.139 | [10] 0.053

FANCD2 isoform 1 (UniProt Q9BXW9)
inactive: [1] 0.015 | [2] -0.002 | [3] -0.066 | [4] 0.048 | [5] 0 | [7] -0.037 | [8] 0.018 | [9] 0.033 | [10] -0.124
active: [6] -0.238

GATAD2A isoform 3 (UniProt Q86YP4)
Sequence of UniProt Q86YP4 (Q86YP4 whole entry, looked up): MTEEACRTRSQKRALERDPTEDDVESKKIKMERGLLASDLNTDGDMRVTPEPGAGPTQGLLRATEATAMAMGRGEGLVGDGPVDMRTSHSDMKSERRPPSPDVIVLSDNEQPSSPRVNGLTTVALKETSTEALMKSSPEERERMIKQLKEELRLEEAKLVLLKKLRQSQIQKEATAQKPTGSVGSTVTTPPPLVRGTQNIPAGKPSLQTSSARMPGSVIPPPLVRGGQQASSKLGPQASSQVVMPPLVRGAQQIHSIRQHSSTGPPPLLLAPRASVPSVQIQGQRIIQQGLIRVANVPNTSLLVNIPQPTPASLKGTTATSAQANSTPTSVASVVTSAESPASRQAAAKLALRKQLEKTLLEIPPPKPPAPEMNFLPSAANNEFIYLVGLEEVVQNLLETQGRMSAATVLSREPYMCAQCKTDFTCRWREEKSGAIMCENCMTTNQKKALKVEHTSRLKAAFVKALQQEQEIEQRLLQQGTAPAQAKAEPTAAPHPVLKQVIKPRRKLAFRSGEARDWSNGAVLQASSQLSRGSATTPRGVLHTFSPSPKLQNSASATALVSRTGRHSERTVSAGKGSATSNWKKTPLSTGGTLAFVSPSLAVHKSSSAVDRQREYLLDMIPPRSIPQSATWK
inactive: [1] 0.041 | [2] 0.001 | [3] 0.006 | [4] -0.009 | [5] 0.001 | [6] -0.074 | [7] -0.009 | [8] 0.032 | [9] 0.002 | [10] -0.024

EEF1A1, A0A087WVQ9
inactive: [1] 0.124 | [2] 0.012 | [3] 0.006 | [4] 0.044 | [5] 0.002 | [6] -0.025 | [7] -0.001 | [8] 0.024 | [9] 0.013 | [10] 0.016

EDC3 (UniProt Q96F86)
inactive: [1] 0.045 | [2] 0.016 | [3] -0.022 | [4] -0.031 | [5] 0.004 | [6] -0.006 | [7] -0.069 | [8] -0.019 | [9] -0.014 | [10] 0.017

FUBP3 (UniProt Q96I24)
inactive: [1] -0.201 | [2] -0.016 | [3] -0.094 | [4] 0.012 | [5] 0.01 | [6] -0.029 | [7] -0.009 | [8] 0.043 | [9] -0.005 | [10] 0.032

FAM118A (UniProt Q9NWS6)
Sequence of UniProt Q9NWS6 (Q9NWS6 whole entry, looked up): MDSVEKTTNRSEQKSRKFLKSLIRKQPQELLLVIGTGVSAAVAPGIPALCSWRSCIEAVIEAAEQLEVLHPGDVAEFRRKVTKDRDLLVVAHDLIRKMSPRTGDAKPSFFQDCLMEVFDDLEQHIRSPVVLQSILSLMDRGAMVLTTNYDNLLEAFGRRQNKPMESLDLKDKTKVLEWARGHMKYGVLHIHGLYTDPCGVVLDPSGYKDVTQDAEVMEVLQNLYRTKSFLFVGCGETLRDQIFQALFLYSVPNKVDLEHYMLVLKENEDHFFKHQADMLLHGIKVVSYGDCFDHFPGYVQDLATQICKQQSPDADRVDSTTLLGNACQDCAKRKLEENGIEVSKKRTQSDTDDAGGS
inactive: [1] -0.017 | [2] -0.03 | [3] -0.043 | [4] -0.003 | [5] -0.082 | [6] -0.103 | [7] 0.016 | [8] 0.013 | [9] 0.003 | [10] -0.023

EXOC3 (UniProt O60645)
Sequence of UniProt O60645 (O60645 whole entry, looked up): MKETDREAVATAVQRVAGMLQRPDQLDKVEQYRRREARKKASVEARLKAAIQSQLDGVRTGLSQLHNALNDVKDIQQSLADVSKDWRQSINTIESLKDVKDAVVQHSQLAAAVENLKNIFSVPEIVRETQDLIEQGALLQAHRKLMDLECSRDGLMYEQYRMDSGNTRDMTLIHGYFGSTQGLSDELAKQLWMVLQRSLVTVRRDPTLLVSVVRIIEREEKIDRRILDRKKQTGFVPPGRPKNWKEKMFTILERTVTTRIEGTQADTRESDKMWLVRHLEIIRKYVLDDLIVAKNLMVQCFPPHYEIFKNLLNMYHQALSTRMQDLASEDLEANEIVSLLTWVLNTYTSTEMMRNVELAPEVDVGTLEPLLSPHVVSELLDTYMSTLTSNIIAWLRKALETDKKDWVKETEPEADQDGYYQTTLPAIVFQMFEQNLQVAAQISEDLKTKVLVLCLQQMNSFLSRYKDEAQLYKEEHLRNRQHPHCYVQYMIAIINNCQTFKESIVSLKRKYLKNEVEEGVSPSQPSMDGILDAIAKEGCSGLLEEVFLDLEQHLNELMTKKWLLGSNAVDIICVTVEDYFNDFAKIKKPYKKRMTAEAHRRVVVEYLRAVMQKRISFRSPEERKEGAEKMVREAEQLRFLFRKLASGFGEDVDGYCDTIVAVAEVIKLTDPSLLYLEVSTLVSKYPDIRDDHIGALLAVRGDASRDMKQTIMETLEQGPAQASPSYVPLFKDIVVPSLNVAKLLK
inactive: [1] -0.013 | [2] 0.012 | [3] -0.06 | [4] 0.039 | [5] 0.021 | [6] -0.115 | [7] -0.018 | [8] 0.063 | [9] 0.005 | [10] -0.005

ELAVL4 (UniProt P26378)
Sequence of UniProt P26378 (P26378 whole entry, looked up): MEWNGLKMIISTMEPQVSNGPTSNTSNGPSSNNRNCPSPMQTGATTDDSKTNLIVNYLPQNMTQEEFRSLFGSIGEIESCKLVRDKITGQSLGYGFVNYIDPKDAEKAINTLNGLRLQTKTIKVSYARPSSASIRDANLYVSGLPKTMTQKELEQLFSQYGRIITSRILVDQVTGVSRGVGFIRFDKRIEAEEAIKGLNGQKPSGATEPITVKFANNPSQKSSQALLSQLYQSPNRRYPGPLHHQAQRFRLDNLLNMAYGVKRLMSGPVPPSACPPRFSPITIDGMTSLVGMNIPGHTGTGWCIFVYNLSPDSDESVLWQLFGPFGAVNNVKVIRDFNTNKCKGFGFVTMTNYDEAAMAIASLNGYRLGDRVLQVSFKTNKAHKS
inactive: [1] -0.07 | [2] -0.062 | [3] 0.006 | [4] 0.092 | [5] 0.039 | [6] -0.07 | [7] -0.06 | [8] 0.07 | [9] 0.01 | [10] 0.024

FIGNL1 (UniProt Q6PIW4)
inactive: [1] -0.011 | [2] 0.037 | [3] -0.101 | [4] 0.054 | [5] 0.068 | [6] -0.08 | [7] -0.044 | [8] 0.035 | [9] -0.02 | [10] -0.035
